The list is not random: actives were taken first. Their share in the collection is about 1.4%.
BJeLR viability: kills HRASV12-expressing BJeLR cells | BJeLR (HRASV12) viability, CellTiter-Glo ATP luminescence, 48 h | inhibition, % (test concentration not listed) | 300,000 tested, 0.17% active | AID 1554; in the data active = inhibition above about 50%
Y pestis TopoI: Y. pestis Topo-I inhibition via cleavage products; Y. pestis Topo-I cleavage product accumulation, plate reader; activity, % at 10 µM; AID 504884; 360,000 tested, 0.064% active; in the data active = activity above about 50%, passing the limit was not always enough
Sa ugtP lethal: compounds lethal to S. aureus RN4220 ugtP deletion mutant; OD600 growth, 16 h; growth inhibition, % (no concentration beside the values); 330,000 tested, 0.54% active; AID 1259309; in the data active = growth inhibition above about 68%
RN4220 kill: kills Staphylococcus aureus RN4220; S. aureus RN4220 growth, OD600, 16 h; inhibition, % (concentration not given with the values); 330,000 tested, 0.33% active; in the data active = inhibition above about 85%
PfHsp40 yeast: compounds rescuing yeast from Plasmodium falciparum HSP40 toxicity; 340,000 tested, 0.68% active; growth rescue, % at 12.5 µM; S. cerevisiae expressing PfHsp40, growth rescue, ATP luminescence; in the data active = growth rescue above about 28%, passing the limit was not always enough;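 also: yeast W303a lacking pdr1 and pdr3 grown in galactose medium; growth measured after three days at 30 °C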
PrP UTR inh: inhibition of PrP 5' UTR reporter expression; cell-based PrP 5' UTR mRNA reporter, plate reader; inhibition, % (concentration not given with the values); 340,000 tested, 0.35% active; in the data active = inhibition above about 52%
A number is an active result; n = inactive; x = no result given; ! = not active in a repeat.

SMILES	BJeLR viability	Y pestis TopoI	Sa ugtP lethal	RN4220 kill	PfHsp40 yeast	PrP UTR inh
O=C(NC(Cc1ccccc1)C(=O)O)C(=Cc1ccccc1)NC(=O)c1cccc(Br)c1 (stereo not drawn)	x	x	n	n	x	x
CCCCC1CN=C(N)N1CCCC (stereo not drawn)	x	x	n	n	x	x
CCOC(=O)c1c(NC(=O)/C=C\C(=O)O)sc(C)c1-c1ccccc1	n	n	x	x	95	n
CCOC(=O)Cc1csc(NN=Cc2ccc(Cl)cc2)n1	x	x	n	n	x	x
C[C@H]1COc2c(N3CCN(C)CC3)c(F)cc3c(=O)c(C(=O)O)cn1c23	n	n	x	x	n	n
C(=N\Nc1nncc2ccccc12)/c1ccccn1	56	n	x	x	413	n
Cc1cc(COC(=O)C2N3C(=O)C(NC(=O)COc4ccccc4)C3SC2(C)C)on1 (stereo not drawn)	x	x	100.3	100.4	x	x
CCCc1cc(C(N)=O)c(NC(=O)c2cc(C)on2)s1	n	n	n	n	178	n
COC(=O)C1N2C(=O)[C@@H](NC(=O)COc3ccccc3)[C@H]2SC1(C)C (stereo partly drawn)	n	n	x	x	n	n
O=S(=O)(CCSc1ccccn1)c1nc2ccccc2s1	n	n	n	n	58.6	n
O=C(Cc1cccs1)Nc1ccc(Cl)cc1	n	n	n	n	n	n
O=[N+]([O-])c1ccc(S(=O)(=O)c2cccc(C(F)(F)F)c2)nc1	n	n	n	n	42	n
O=c1[nH]cc(F)c(=O)[nH]1	n	n	x	x	256!	n
O=C1CCCc2cc3c(cc21)CCCC3	x	n	n	n	33	n
COc1cc(C=C[N+](=O)[O-])ccc1O	x	x	n	n	x	x
CCCc1ccc(C(C)NC(=S)NC2CCCCC2)cc1 (stereo not drawn)	n	n	n	n	159.4	n
Cc1nnc(N/N=C/c2cccc(OCc3ccc(Cl)c(Cl)c3)c2)n1N	n	n	x	x	38	n
O=C(O)c1ccccc1NC(c1ccccc1)c1ccc2cccnc2c1O (stereo not drawn)	x	n	x	x	322.0	n
CC1OC(OC2C(Oc3cc(O)c4c(c3)OC(c3ccc(O)cc3)CC4=O)OC(CO)C(O)C2O)C(O)C(O)C1O (stereo not drawn)	x	x	n	n	x	x
CN1CCN(c2ccc(NC(=O)c3cccc(OCc4ccccc4)c3)cc2)CC1	n	n	n	n	n	n
CCCN(Cc1cc2cccc(C)c2[nH]c1=O)C(=O)c1cccc(OC)c1	n	n	n	n	72	n
CN1/C(=C\C(=O)Nc2ccc(Cl)cc2)C(C)(C)c2ccccc21	n	n	97	94	n	n
COc1cccc(N2CC(C(=O)N3CCC4(CC3)CC(=O)c3ccccc3O4)CC2=O)c1 (stereo not drawn)	n	217	n	n	n	n
CN1CCN(c2ccc([N+](=O)[O-])cc2C(=O)c2ccc(Br)cc2)CC1	n	n	n	n	n	n
Cc1cc(N2C(=O)C(O)=C(C(=O)c3ccco3)C2c2ccc(Cl)cc2)no1 (stereo not drawn)	n	n	n	87.1	n	n
SMILES	BJeLR viability	Y pestis TopoI	Sa ugtP lethal	RN4220 kill	PfHsp40 yeast	PrP UTR inh
Cc1onc(-c2ccccc2)c1C(=O)NC(=S)NNC(=O)c1cc(-c2ccc(F)cc2)n[nH]1	n	n	n	n	234.6	n
CCCn1c(=O)c(C(=O)NNC(=O)c2ccc(Cl)cc2Cl)c(O)c2ccccc21	n	n	n	n	n	n
CC(OC(=O)N(C)Cc1ccccc1)C1O[C@]2(C)CCCCC1O2 (stereo partly drawn)	x	x	n	n	x	x
CCCOc1cccc(C(=O)NC(=S)Nc2ccc(N3CCN(C)CC3)cc2)c1	n	n	95	n	n	n
Cc1cnc(C(=O)OCC(=O)Nc2ccc(Oc3ccccc3)cc2)cn1	n	n	n	n	n	n
CCCn1c(=O)c(C(=O)NCc2ccc(OC)c(OC)c2)c(O)c2ccccc21	n	n	n	n	334.5	n
Cc1ccnc(NC(c2ccsc2)c2ccc3ccc(C)nc3c2O)c1 (stereo not drawn)	n	n	n	n	249.6	n
COC(=O)C1=C(c2ccccc2)CC2CCC1N2C(=O)NCCNC(C)=O (stereo not drawn)	x	x	n	n	x	x
O=C(Cc1cccs1)Nc1ccc(N2CCOCC2)cc1	n	n	n	n	35	n
COc1cc(CCN2C(=O)NC(CCc3ccccc3)C(C(C)=O)=C2C)cc(OC)c1OC (stereo not drawn)	x	x	n	n	x	x
COCCCNC(=O)Cc1c(C)c2c(cc(C)c3c(C(C)(C)C)coc32)oc1=O	66	n	n	n	n	n
COc1cc(/C=C/C(=O)O)ccc1O	n	n	n	n	n	n
Cc1cc(C)c2nc(N3C(=O)C(O)=C(C(=O)c4ccco4)C3c3cccc(O)c3)sc2c1 (stereo not drawn)	x	n	88	n	n	n
NC(=O)c1cc([N+](=O)[O-])ccc1NCc1ccc(F)cc1	x	n	n	n	n	n
COc1ccc(/C=C2/SC(=S)N(NS(=O)(=O)c3ccc(C)cc3)C2=O)cc1	n	n	81.7	n	n	n
S=C1NC[C@H](CC2CCCCC2)N1CC1CCCCC1	n	n	x	x	98	n
C[C@@]12C(=O)N(CC3CCCO3)CC(=O)N1C1c3ccccc3OCC1C2c1ccccc1 (stereo partly drawn)	x	x	n	n	x	x
COc1ccc2c(c1)C(=Cc1cnc[nH]1)C(=O)N2	x	x	n	n	x	x
C#CCOCCOCCOCCNc1nc(N2CCN(C(=O)C(CCCCN)n3cc(C(N)CC(C)C)nn3)CC2)nc(N2CCN(C(=O)C(Cc3ccc(O)cc3)n3cc(C(N)CC(C)C)nn3)CC2)n1 (stereo not drawn)	x	x	n	n	x	x
COC(=O)C(NC(=O)c1cc(-c2ccccc2)nc2ccccc12)c1ccccc1 (stereo not drawn)	x	x	n	n	x	x
CCCNC(=O)OCC1OC(CCON=CCC2C=CC(OC(C)=O)C(COC(C)=O)O2)C=CC1Oc1ccc(OC)cc1 (stereo not drawn)	x	x	n	n	x	x
COC(=O)c1ccc(C23CC4(C2)C(CN(C)C4c2ccccc2)C3c2ccc(C(F)(F)F)cc2)cc1 (stereo not drawn)	x	x	n	n	x	x
COC(=O)C1=CC(C(=O)OC)C2C3=C(C(=O)[C@]2(CC(C)C)NC(=O)c2ccccc2)C(C)n2c(=O)n(-c4ccccc4)c(=O)n2C3C1 (stereo partly drawn)	x	x	n	n	x	x
CC(C)Cn1c(N)c(C(=O)COC(=O)C2Cc3ccccc3CN2S(C)(=O)=O)c(=O)n(C)c1=O (stereo not drawn)	x	n	n	n	50.2	n
O=C(O)c1ccc(NC(=O)c2cn(-c3ccccc3)nc2-c2ccc(Br)cc2)cc1	n	n	n	n	69	n
CCCN(Cc1cc2cc(C)ccc2[nH]c1=O)C(=O)c1cccc(OC)c1	n	n	n	n	n	n

Source: PubChem
